Measurements reported in PubChem BioAssay.
Active and inactive are the calls of the source. Unless noted, no rule for the calls is given here.

Assays:
[1] = compounds binding Alexa647 anti-His antibody – biochemical, small-molecule microarray, 635 nm fluorescence, artefact control for SMM control protein annotation, primary screen (AID 1128); conditions: higher = more signal;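 also: score merges feature fluorescence with signal-to-noise for each printed compound spot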
[2] = system: Human papillomavirus type 1a E7 protein (residues 1-88); assay: HPV1a E7 small-molecule binders, primary screen, biochemical, small-molecule microarray, residues 1-88, 635 nm (AID 1129); conditions: small-molecule microarray binding, fluorescence 635 nm; higher = more signal
[3] = target: Focal adhesion kinase 1 (Homo sapiens) (UniProt Q05397); assay: PTK2 protein binding on printed compound slides – biochemical, small-molecule microarray, 635/667 nm fluorescence, BSA, DTT, primary screen (AID 1130); conditions: 635 nm fluorescence, higher = more signal;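 also: composite of spot emission at 667 nm and signal to noise over triplicate slides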
[4] = system: Fibrinogen (Alexa647-labelled); assay: Alexa647-fibrinogen binding to printed small molecules – biochemical, small-molecule microarray, 635/667 nm fluorescence, artefact control for SMM control-protein annotation, profiling panel (AID 1131); conditions: fibrinogen-A647 binding fluorescence, higher = more signal;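 also: z-score merges 667 nm fluorescence with per-spot signal-to-noise over triplicate slides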
[5] = target: Follistatin (Homo sapiens) (UniProt P19883); assay: FST protein binding to printed compounds – biochemical, small-molecule microarray, 635/667 nm fluorescence, primary screen (AID 1132); conditions: 635 nm fluorescence, higher = more signal
[6] = target: Fibroblast growth factor 2 (Homo sapiens) (UniProt P09038); assay: basic fibroblast growth factor binding to printed compounds – biochemical, small-molecule microarray, 635/667 nm fluorescence, primary screen (AID 1133); conditions: FGF2, fluorescence 635/667, higher = more signal
[7] = JC-1 mitochondrial potential readout, lung cancer cells – cell-based, A549, JC-1 fluorescence, basal, 24 h, 100 nL, profiling panel (AID 1138); conditions: higher = more signal;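 also: A549 lung adenocarcinoma cells under basal conditions with no added stimulus; test concentration not given here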
Lefty1 = Lefty1 protein binding to printed compounds – biochemical, small-molecule microarray, 635/667 nm fluorescence, primary screen (AID 1139); conditions: fluorescence 635/667, higher = more signal
[8] = system: wheat germ agglutinin (Triticum aestivum), Alexa647-labelled; assay: Alexa647-WGA lectin binding to printed small molecules – biochemical, small-molecule microarray, 635/667 nm fluorescence, artefact control for SMM control-protein annotation, profiling panel (AID 1140); conditions: WGA-A647 binding, 635 nm fluorescence, higher = more signal;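 also: score merges 667 nm feature emission with signal to noise over triplicate slides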
[9] = target: Luciferin 4-monooxygenase (Photinus pyralis) (UniProt P08659); assay: inhibition of purified Photinus pyralis luciferase – biochemical, luminescence, purified enzyme, 2006 set, primary screen (AID 1141); conditions: purified firefly luciferase, SteadyGlo luminescence, 30 min; higher = more signal, called active from +8 up or from −8 down;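 also: cell-free assay with purified firefly luciferase at 100 ng per well in PBS; test concentration not given here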
[10] = system: Wnt5a (protein binding on small-molecule microarray); assay: small molecules binding Wnt5a protein – biophysical, small-molecule microarray, 635/667 nm fluorescence, primary screen (AID 1142); conditions: 635 nm fluorescence, higher = more signal;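 also: fluorescence read at 667 nm with signal to noise per printed feature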
[11] = ATP-based viability of Huh7 replicon cells – cell-based, CellTiter-Glo luminescence, basal, 48 h, cytotoxicity control for HCV replication inhibitor project, primary screen (AID 1143); conditions: higher = more signal, called active from +8 up or from −8 down;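 also: Huh7 hepatoma cells carrying a hepatitis C replication reporter with no stimulus; test concentration not given here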
[12] = Pseudomonas biofilm growth suppression – PAO1 strain, BacTiter-Glo luminescence, LB-PBS, primary screen (AID 1144); conditions: P. aeruginosa PAO1 biofilm, 12 h, higher = more signal
[13] = basal CRE-LacZ reporter activity in PC12 – cell-based, unstimulated, primary screen (AID 1145); conditions: no forskolin, luminescence, 4.5 h, higher = more signal, called active from +8 up or from −8 down
[14] = forskolin-driven CRE-LacZ activity in PC12 – cell-based, CRE-LacZ reporter, forskolin-stimulated, primary screen (AID 1146); conditions: luminescence, 4.5 h, higher = more signal, called active from +8 up or from −8 down;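 also: PC12 cells with 6xCRE LacZ reporter stimulated by forskolin 10 µM; beta-galactosidase reporter signal reflecting CREB driven transcription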
[15] = target: Streptavidin (Streptomyces avidinii) (UniProt P22629); assay: compounds binding control protein streptavidin – biophysical, small-molecule microarray, 635/667 nm fluorescence, artefact control for SMM compound annotation, primary screen (AID 1147); conditions: higher = more signal;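 also: signal reflects streptavidin binding to arrayed compounds as a control protein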
[16] = probe aInhba binding on compound microarray – biochemical, small-molecule microarray, 635/667 nm fluorescence, primary screen (AID 1148); conditions: higher = more signal;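 also: score merges 667nm spot fluorescence with signal-to-noise for antibody binding to printed compounds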
Torsin-1A (Homo sapiens) [17] = target: Torsin-1A (Homo sapiens) (UniProt O14656); assay: TOR1A wild-type binding on microarray – cell lysate, small-molecule microarray, lysate, 635/667 nm, primary screen (AID 1149); conditions: COS7 hTOR1A-WT lysate, 635 nm fluorescence, higher = more signal
Torsin-1A (Homo sapiens) [18] = target: Torsin-1A (Homo sapiens) (UniProt O14656); assay: torsin A mutant lysate binding on microarrays – cell lysate, small-molecule microarray, COS7 lysate, 635/667 nm fluorescence, primary screen (AID 1150); conditions: COS7 hTOR1A mutant lysate, 635 nm fluorescence, higher = more signal;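 also: score pools 667 nm emission and signal to noise measuring lysate protein binding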
[19] = system: Sonic hedgehog protein (Shh); assay: Sonic hedgehog microarray binding compounds – biochemical, small-molecule microarray, 635/667 nm fluorescence, primary screen (AID 1151); conditions: 635 nm fluorescence, higher = more signal;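 also: Shh protein binding to compounds spotted on small-molecule microarray slides; score combines spot fluorescence intensity with signal-to-noise across triplicate slides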

Chain of Streptavidin (Streptomyces avidinii) (P22629 whole entry, looked up): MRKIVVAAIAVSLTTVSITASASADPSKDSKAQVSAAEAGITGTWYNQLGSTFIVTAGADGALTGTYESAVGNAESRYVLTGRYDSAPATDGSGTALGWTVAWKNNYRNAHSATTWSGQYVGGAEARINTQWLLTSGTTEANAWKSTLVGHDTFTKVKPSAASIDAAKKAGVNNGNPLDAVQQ
Chain of Torsin-1A (Homo sapiens) (O14656 whole entry, looked up): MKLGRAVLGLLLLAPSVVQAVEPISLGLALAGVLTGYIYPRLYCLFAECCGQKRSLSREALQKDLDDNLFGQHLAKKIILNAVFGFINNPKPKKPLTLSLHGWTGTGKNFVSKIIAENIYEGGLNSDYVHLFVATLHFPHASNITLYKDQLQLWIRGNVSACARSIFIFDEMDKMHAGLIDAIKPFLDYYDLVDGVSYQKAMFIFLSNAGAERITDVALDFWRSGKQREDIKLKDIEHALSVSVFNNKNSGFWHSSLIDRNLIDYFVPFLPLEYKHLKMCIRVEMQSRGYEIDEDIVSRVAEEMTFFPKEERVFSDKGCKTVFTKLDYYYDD
Chain of Focal adhesion kinase 1 (Homo sapiens) (Q05397 whole entry, looked up): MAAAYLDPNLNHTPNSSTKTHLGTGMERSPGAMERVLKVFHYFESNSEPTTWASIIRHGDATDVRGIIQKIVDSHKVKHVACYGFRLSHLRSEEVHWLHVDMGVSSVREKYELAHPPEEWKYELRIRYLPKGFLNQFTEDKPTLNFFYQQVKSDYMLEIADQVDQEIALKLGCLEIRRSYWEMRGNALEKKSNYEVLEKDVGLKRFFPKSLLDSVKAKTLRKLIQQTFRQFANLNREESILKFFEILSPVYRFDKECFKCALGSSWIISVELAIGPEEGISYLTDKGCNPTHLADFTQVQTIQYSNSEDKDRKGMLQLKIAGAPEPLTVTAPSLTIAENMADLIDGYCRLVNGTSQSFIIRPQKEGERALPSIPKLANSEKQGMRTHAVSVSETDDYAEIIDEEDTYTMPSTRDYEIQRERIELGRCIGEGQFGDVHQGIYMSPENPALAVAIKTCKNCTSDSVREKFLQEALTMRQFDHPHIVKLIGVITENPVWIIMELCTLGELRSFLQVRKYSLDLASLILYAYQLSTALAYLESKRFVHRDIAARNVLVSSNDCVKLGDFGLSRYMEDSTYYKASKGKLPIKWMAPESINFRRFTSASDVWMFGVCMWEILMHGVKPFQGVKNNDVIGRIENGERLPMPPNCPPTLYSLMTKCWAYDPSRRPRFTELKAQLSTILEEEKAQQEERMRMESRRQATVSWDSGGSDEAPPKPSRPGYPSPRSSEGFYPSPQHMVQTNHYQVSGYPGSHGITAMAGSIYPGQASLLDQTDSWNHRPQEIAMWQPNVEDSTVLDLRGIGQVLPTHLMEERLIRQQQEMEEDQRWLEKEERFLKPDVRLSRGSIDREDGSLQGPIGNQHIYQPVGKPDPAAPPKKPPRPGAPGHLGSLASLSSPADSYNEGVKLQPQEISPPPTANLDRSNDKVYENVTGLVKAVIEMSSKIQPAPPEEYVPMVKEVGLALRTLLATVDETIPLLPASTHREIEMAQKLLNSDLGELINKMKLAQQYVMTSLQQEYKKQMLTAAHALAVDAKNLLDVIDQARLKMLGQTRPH
Chain of Follistatin (Homo sapiens) (P19883 whole entry, looked up): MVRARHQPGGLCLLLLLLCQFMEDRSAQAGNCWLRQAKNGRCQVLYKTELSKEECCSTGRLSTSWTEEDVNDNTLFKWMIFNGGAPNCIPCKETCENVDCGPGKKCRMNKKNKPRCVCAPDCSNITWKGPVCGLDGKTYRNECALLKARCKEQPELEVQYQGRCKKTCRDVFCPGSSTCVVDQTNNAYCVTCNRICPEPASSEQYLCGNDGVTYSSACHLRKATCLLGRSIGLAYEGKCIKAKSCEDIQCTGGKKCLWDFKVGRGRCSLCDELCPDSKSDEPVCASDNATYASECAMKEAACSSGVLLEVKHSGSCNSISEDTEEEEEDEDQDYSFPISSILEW
Chain of Fibroblast growth factor 2 (Homo sapiens) (P09038 whole entry, looked up): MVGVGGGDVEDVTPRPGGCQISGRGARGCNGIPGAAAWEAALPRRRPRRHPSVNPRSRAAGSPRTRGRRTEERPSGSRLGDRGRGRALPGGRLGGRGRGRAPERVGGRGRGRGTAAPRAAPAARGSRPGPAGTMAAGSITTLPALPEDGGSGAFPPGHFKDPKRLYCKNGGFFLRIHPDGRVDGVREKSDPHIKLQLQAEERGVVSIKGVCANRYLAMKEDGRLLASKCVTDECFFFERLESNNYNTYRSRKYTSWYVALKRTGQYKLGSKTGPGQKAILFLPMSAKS
Chain of Luciferin 4-monooxygenase (Photinus pyralis) (P08659 whole entry, looked up): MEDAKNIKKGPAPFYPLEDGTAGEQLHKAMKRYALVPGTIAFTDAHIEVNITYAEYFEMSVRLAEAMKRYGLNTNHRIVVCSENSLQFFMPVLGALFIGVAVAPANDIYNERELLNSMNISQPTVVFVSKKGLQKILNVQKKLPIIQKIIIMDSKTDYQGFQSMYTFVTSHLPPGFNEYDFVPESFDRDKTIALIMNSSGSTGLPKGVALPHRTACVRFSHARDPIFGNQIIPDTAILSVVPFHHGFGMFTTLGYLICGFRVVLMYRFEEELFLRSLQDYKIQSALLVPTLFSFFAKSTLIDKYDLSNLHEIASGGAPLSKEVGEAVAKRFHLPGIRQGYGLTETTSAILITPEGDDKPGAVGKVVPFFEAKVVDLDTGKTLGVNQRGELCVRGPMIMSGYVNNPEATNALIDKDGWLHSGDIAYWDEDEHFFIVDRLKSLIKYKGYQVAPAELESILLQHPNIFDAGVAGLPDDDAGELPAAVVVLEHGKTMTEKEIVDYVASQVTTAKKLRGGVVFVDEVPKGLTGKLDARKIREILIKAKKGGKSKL

O=C1[C@H]2C=C(I)[C@H](C[C@@H]2OCCOCCO)[C@@]12CO2
composite z-score [1]: -0.0655
composite z-score [2]: 0.747
composite z-score [3]: 0.0017
composite z-score [4]: 0.0216
composite z-score [5]: 0.697
composite z-score [6]: 0.952
z-score [7]: -0.43
composite z-score (Lefty1): 0.858
composite z-score [8]: -0.12
z-score [9]: 0.818 (inactive)
composite z-score [10]: 0.0712
z-score [11]: 1.05 (inactive)
z-score [12]: -0.0471 (inactive)
z-score [13]: 1.67 (inactive)
z-score [14]: 0.839 (inactive)
composite z-score [15]: 1.08
composite z-score [16]: -0.106
composite z-score (Torsin-1A (Homo sapiens) [17]): 0.48
composite z-score (Torsin-1A (Homo sapiens) [18]): -0.0946
composite z-score [19]: 0.719

O=C1NC(=O)C2C1C=CC(C(O)c1ccco1)N2Nc1ccc(Cl)cc1Cl (stereo not given)
composite z-score [1]: 0.478
composite z-score [2]: 0.944
composite z-score [3]: -0.367
composite z-score [4]: -0.468
composite z-score [5]: 1.13
composite z-score [6]: -0.311
z-score [7]: -0.553
composite z-score (Lefty1): 0.121
composite z-score [8]: 0.673
z-score [9]: -0.512 (inactive)
composite z-score [10]: -0.118
z-score [11]: -0.483 (inactive)
z-score [12]: -0.315 (inactive)
z-score [13]: 0.0501 (inactive)
z-score [14]: 0.815 (inactive)
composite z-score [15]: 0.531
composite z-score [16]: -0.0986
composite z-score (Torsin-1A (Homo sapiens) [17]): 0.148
composite z-score (Torsin-1A (Homo sapiens) [18]): 0.672
composite z-score [19]: 0.576

CCCC=C(CCC)[C@@H](NP(=O)(c1ccccc1)c1ccccc1)c1ccc(-c2ccccc2)cc1
composite z-score [1]: 0.809
composite z-score [2]: 1.21
composite z-score [3]: 0.332
composite z-score [4]: 0.997
composite z-score [5]: 1.11
composite z-score [6]: -0.0567
z-score [7]: -2.3
composite z-score (Lefty1): 0.38
composite z-score [8]: 1.25
z-score [9]: 2.64 (inactive)
composite z-score [10]: 0.363
z-score [11]: -1.53 (inactive)
z-score [12]: 0.892 (inactive)
z-score [13]: 0.204 (inactive)
z-score [14]: 1.24 (inactive)
composite z-score [15]: 1.09
composite z-score [16]: 0.3
composite z-score (Torsin-1A (Homo sapiens) [17]): 0.804
composite z-score (Torsin-1A (Homo sapiens) [18]): 1.68
composite z-score [19]: -0.0804

Cc1cc(C)c(C(O)C2C=CC3C(=O)N(c4ccccc4)C(=O)C3N2Nc2ccccc2F)c(C)c1 (stereo not given)
composite z-score [1]: 1.29
composite z-score [2]: -0.103
composite z-score [3]: 0.39
composite z-score [4]: 0.859
composite z-score [5]: 0.0286
composite z-score [6]: -0.435
z-score [7]: -0.909
composite z-score (Lefty1): -0.589
composite z-score [8]: 0.403
z-score [9]: -0.746 (inactive)
composite z-score [10]: -0.122
z-score [11]: 0.224 (inactive)
z-score [12]: -0.386 (inactive)
z-score [13]: 0.44 (inactive)
z-score [14]: -0.425 (inactive)
composite z-score [15]: 0.563
composite z-score [16]: 0.122
composite z-score (Torsin-1A (Homo sapiens) [17]): -0.489
composite z-score (Torsin-1A (Homo sapiens) [18]): -0.395
composite z-score [19]: 0.0807

COC(=O)c1c(CC[C@@H](CO)NC(=O)N[C@@H](C)Cn2cc(-c3ccccn3)nn2)oc(C(C)=O)c1C(=O)OC
composite z-score [1]: 1.73
composite z-score [2]: -0.0012
composite z-score [3]: -0.291
composite z-score [4]: -0.676
composite z-score [5]: 1.28
composite z-score [6]: 0.707
z-score [7]: -0.467
composite z-score (Lefty1): 0.936
composite z-score [8]: 0.184
z-score [9]: 0.641 (inactive)
composite z-score [10]: 0.182
z-score [11]: -2.77 (inactive)
z-score [12]: -0.243 (inactive)
z-score [13]: 1.21 (inactive)
z-score [14]: 0.363 (inactive)
composite z-score [15]: -0.893
composite z-score [16]: 0.154
composite z-score (Torsin-1A (Homo sapiens) [17]): 0.372
composite z-score (Torsin-1A (Homo sapiens) [18]): 0.591
composite z-score [19]: 1.74

CCCC=C(CCC)[C@@H](NC(=O)C(C)(C)C)c1ccc(C(=O)OC)cc1
composite z-score [1]: 0.933
composite z-score [2]: 1.01
composite z-score [3]: 0.451
composite z-score [4]: 0.972
composite z-score [5]: 0.156
composite z-score [6]: -0.764
z-score [7]: 2.85
composite z-score (Lefty1): -0.947
composite z-score [8]: 0.995
z-score [9]: 1.91 (inactive)
composite z-score [10]: 0.0146
z-score [11]: -2.97 (inactive)
z-score [12]: -0.168 (inactive)
z-score [13]: -0.379 (inactive)
z-score [14]: -0.744 (inactive)
composite z-score [15]: 1.69
composite z-score [16]: 0.127
composite z-score (Torsin-1A (Homo sapiens) [17]): -0.0649
composite z-score (Torsin-1A (Homo sapiens) [18]): 0.123
composite z-score [19]: -0.824

CCOC(=O)C[C@H]1[C@H](OC(=O)c2cc3ccccc3oc2=O)[C@@H](NC(=O)c2ccc3ccccc3n2)c2cc(OCCCO)ccc2N1C(=O)Cc1ccc(OC)cc1
composite z-score [1]: 0.357
composite z-score [2]: 1.18
composite z-score [3]: 0.277
composite z-score [4]: 0.953
composite z-score [5]: 1.06
composite z-score [6]: 0.509
z-score [7]: 0.57
composite z-score (Lefty1): 1.06
composite z-score [8]: 0.275
z-score [9]: 0.798 (inactive)
composite z-score [10]: 0.155
z-score [11]: -0.593 (inactive)
z-score [12]: -1.05 (inactive)
z-score [13]: -1.23 (inactive)
z-score [14]: -0.74 (inactive)
composite z-score [15]: 0.386
composite z-score [16]: -0.0136
composite z-score (Torsin-1A (Homo sapiens) [17]): -0.262
composite z-score (Torsin-1A (Homo sapiens) [18]): -0.0557
composite z-score [19]: 1.56

CC1CC/C=C\[C@H]2OC34C=CCN(c5ccc(Cl)cc5)C(=O)[C@H]3N(C(C)CO)C(=O)[C@]4(C)C2C(=O)O1 (stereo not given in full)
composite z-score [1]: -0.984
composite z-score [2]: -1.5
composite z-score [3]: -0.177
composite z-score [4]: -0.173
composite z-score [5]: -0.954
composite z-score [6]: -1.06
z-score [7]: 0.798
composite z-score (Lefty1): -0.847
composite z-score [8]: 0.429
z-score [9]: -1.14 (inactive)
composite z-score [10]: -0.304
z-score [11]: 0.0276 (inactive)
z-score [12]: 0.2 (inactive)
z-score [13]: -0.0859 (inactive)
z-score [14]: 0.325 (inactive)
composite z-score [15]: -0.367
composite z-score [16]: -0.401
composite z-score (Torsin-1A (Homo sapiens) [17]): -0.979
composite z-score (Torsin-1A (Homo sapiens) [18]): -1.5
composite z-score [19]: -0.374

CCCCCCc1nc(Cc2cc(OC)c(OC)c(OC)c2)cc2c1[Si](C(C)C)(C(C)C)OC2
composite z-score [1]: -0.215
composite z-score [2]: -0.517
composite z-score [3]: -0.191
composite z-score [4]: -0.0217
composite z-score [5]: 0.422
composite z-score [6]: 0.521
z-score [7]: 0.185
composite z-score (Lefty1): 0.566
composite z-score [8]: -0.0555
z-score [9]: 0.809 (inactive)
composite z-score [10]: 0.03
z-score [11]: -5.33 (inactive)
z-score [12]: -0.012 (inactive)
z-score [13]: 0.498 (inactive)
z-score [14]: -0.419 (inactive)
composite z-score [15]: 0.0761
composite z-score [16]: 0.0973
composite z-score (Torsin-1A (Homo sapiens) [17]): 0.108
composite z-score (Torsin-1A (Homo sapiens) [18]): -0.282
composite z-score [19]: 0.724

CC1=C2[C@@H](CCc3ccccc3)OB(O)C[C@@H]2[C@@H]2C(=O)N(C)C(=O)[C@@H]2C1
composite z-score [1]: -0.463
composite z-score [2]: 0.591
composite z-score [3]: 0.0327
composite z-score [4]: 0.762
composite z-score [5]: 0.587
composite z-score [6]: 0.509
z-score [7]: -0.0475
composite z-score (Lefty1): 0.617
composite z-score [8]: 0.344
z-score [9]: 0.143 (inactive)
composite z-score [10]: 0.318
z-score [11]: -0.239 (inactive)
z-score [12]: -0.294 (inactive)
z-score [13]: -0.866 (inactive)
z-score [14]: 0.829 (inactive)
composite z-score [15]: -0.0498
composite z-score [16]: -0.252
composite z-score (Torsin-1A (Homo sapiens) [17]): -0.126
composite z-score (Torsin-1A (Homo sapiens) [18]): 0.355
composite z-score [19]: 0.464
